Results taken from PubChem BioAssay (NCI).
Where “and” joins values, the source holds several entries; their conditions need not be identical. Equal values may be shown once. The panel holds about 83,000 compounds, 20% with a hit somewhere; the sample as a whole holds those more often.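 Activity criterion: percent growth below 10, measured after cells in 96-well plates were exposed to a single compound concentration for 48 hours.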 Calls of active or inactive are those of the source.

Columns and labels:
Test in all cases: NCI-60 one-dose screen, 48 h (100 = growth as untreated, 0 = no growth, -100 = all killed)
Details in all cases: 10 µM unless noted
[1] = system: DU-145 prostate
[2] = system: K-562 leukemia
[3] = system: MALME-3M melanoma
[4] = system: MDA-MB-231 breast
[5] = system: RXF 393 renal
[6] = system: SF-268 CNS
[7] = system: SF-295 CNS
[8] = system: SF-539 CNS
[9] = system: UACC-257 melanoma
[10] = system: M14 melanoma
[11] = system: HCT-15 colon
[12] = system: SNB-75 CNS
[13] = system: SNB-19 CNS
[14] = system: PC-3 prostate
[15] = system: SK-MEL-5 melanoma
[16] = system: UACC-62 melanoma
[17] = system: LOX IMVI melanoma
[18] = system: SK-MEL-28 melanoma
[19] = system: HT29 colon
[20] = system: U251 CNS

Measured: growth

Cc1ccc(S(=O)(=O)NCN2C(=O)c3ccccc3C2=O)cc1
inactive: [1] 125% | [2] 106% | [3] 133% | [4] 117% | [5] 121% | [6] 106% | [7] 100% | [8] 112% | [9] 104% | [10] 109% | [11] 99.3% | [12] 96.9% | [13] 111% | [14] 102% | [15] 112% | [16] 111% | [17] 109% | [18] 111%

CCNC(=O)Nc1ccc(-c2nc3c(c(N4CCOC[C@@H]4C)n2)CCN(C2COC2)C3)cc1
33.2% (inactive) and -21.9% (active): [8]
37.3% (inactive) and 8.1% (active): [10]
33.9% (inactive) and 1.39% (active): [17]
inactive: [1] 49.7% and 19.4% | [2] 61.6% and 17.2% | [4] 44.5% and 23.2% | [6] 54.3% and 17.6% | [11] 60.3% and 15.9% | [19] 49.7% and 15.9% | [14] 26.6% and 12.6%
18.4% (inactive) and -25.6% (active): [7]
22.4% (inactive) and -26.4% (active): [15]
36.7% (inactive) and -27% (active): [9]
active: [3] -9.78% and -10.6% | [5] 3.76% and -28.4% | [16] 9.26% and -20.5%
25.1% (inactive) and -5.25% (active): [18]
55.9% (inactive) and 7.52% (active): [20]

CCOc1ccc2cc(-c3nn(CC4CCN(C)CC4)c4ncnc(N)c34)ccc2c1
87.5% (inactive) and 2.73% (active): [2]
active: [9] -67.9% | [16] -24.5%
97.1% (inactive) and -58.3% (active): [18]
69.7% (inactive) and -46.1% (active): [3]
77.7% (inactive) and 6.18% (active): [17]
46.8% (inactive) and -5.36% (active): [5]
87.2% (inactive) and -65.2% (active): [15]
inactive: [1] 102% and 69.9% | [4] 85% and 11.1% | [6] 90% and 48.6% | [7] 96.9% and 50.4% | [8] 84.4% and 16.7% | [11] 76% and 29.8% | [12] 50% and 33.9% | [13] 92.8% and 68.3% | [20] 83.8% and 43.3% | [14] 85.8% and 51.5%
98.4% (inactive) and -77.3% (active): [10]

Oc1ccc(/C=C/c2ccccc2)cc1
inactive: [1] 50.9% and 58.4% | [2] 64.7% and 58.4% | [3] 97.9% and 71.7% | [4] 57.4% and 47.1% | [5] 75.9% and 91% | [6] 53.7% and 62.5% | [7] 82.8% and 81% | [8] 79.6% and 68.7% | [9] 100% and 87.9% | [10] 68% and 73.4% | [11] 67.1% and 68.2% | [12] 68.7% and 83.4% | [20] 67.7% and 53.5% | [14] 70% and 43.8% | [15] 56.1% and 55.7% | [16] 56.3% and 53.4% | [17] 55.6% and 68.9% | [18] 97.5% and 99.8%

CCCCCN(CCCCC)CC(O)c1cc2c(c3ccccc13)CCCC2 (stereo unspecified)
inactive: [1] 75.5% and 80.2% | [2] 23.5% and 24.7% | [3] 65.4% and 74.3% | [5] 26% and 87.5% | [6] 86.7% and 80% | [7] 55.5% | [8] 68.8% and 52% | [9] 71.9% and 71.5% | [11] 52.2% and 52.1% | [19] 15.4% and 16.2% | [12] 86.9% and 70.7% | [13] 88.3% and 83.6% | [20] 63% and 62% | [14] 35.7% and 57.9% | [15] 61.1% and 36.3% | [16] 25.4% and 58.2% | [17] 43.1% and 40.8% | [18] 89.1% and 57.1%
8.63% (active) and 59.1% (inactive): [4]

O=C(CN1CCOCC1)N1CCOCC1
inactive: [1] 120% and 117% | [2] 102% and 108% | [3] 90.6% | [4] 108% and 98.1% | [5] 126% and 119% | [6] 108% and 115% | [7] 113% and 104% | [8] 111% and 101% | [9] 107% and 106% | [10] 97.4% and 106% | [11] 111% and 98% | [13] 103% and 105% | [20] 107% | [14] 90.8% | [15] 107% and 105% | [16] 93.9% and 96.6% | [17] 99.6% and 100% | [18] 123% and 107%

NC(=S)NS(=O)(=O)c1ccc(N)cc1
inactive: [1] 125% | [2] 103% | [3] 96.6% | [4] 117% | [5] 101% | [6] 107% | [7] 94.7% | [8] 98.7% | [9] 101% | [10] 106% | [11] 96.8% | [12] 93% | [13] 113% | [14] 102% | [15] 101% | [16] 119% | [17] 105% | [18] 109%

O=C(Nc1ccc(Br)cc1)c1cc(Br)ccc1O
14% (inactive) and 8.51% (active): [9]
19.9% (inactive) and 8.81% (active): [1]
18.3% (inactive) and -1.29% (active): [8]
2.31% (active) and 38.3% (inactive): [5]
active: [2] 9.25% and -22.8% | [3] -31.4% and -27.8% | [4] -36.1% and -21.9% | [6] 9.39% and 9.12% | [7] -22.6% and -16.5% | [10] 8.56% and 8.13% | [14] 5.68% and 3.31% | [15] -65.5% and -83.1% | [16] 3.77% and -27.9% | [17] 2.39% and 8.77%
inactive: [11] 15.2% and 15.6% | [19] 92.1% and 36.7% | [20] 15.4% and 10.2% | [18] 27% and 16.4%
